Assay results: PubChem BioAssay AID1159580 (chemical genetic matrix, 2015)
The campaign covered roughly 5,500 compounds. About 2,000 (36%) were called active. Roughly 18% stayed inconclusive and do not appear here. No stated cut-off is given here; in the data, active means normalized growth mostly below about 0.91 (no sharp cut-off); inconclusive means no clear call, values can overlap the other calls; inactive means mostly above about 0.92. The list shows a part of the results.

Assay: chemical genetic growth profiling, strain panel (AID 1159580);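 further: tested at 20 µM; growth read once vehicle control cultures reached saturation at 30 °C; 1 = growth at the plate median or of vehicle wells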
Settings: growth OD

Measured: normalized growth

S=c1nc[nH]c2nc[nH]c12
inactive: S. cerevisiae deletion strains, locus YJR075W, strain HOC1, stronger effect = lower value 0.996 | S. cerevisiae deletion strains, locus YKL009W, strain mrt4, stronger effect = lower value 0.987 | S. cerevisiae deletion strains, locus YKL068W, stronger effect = lower value 0.983 | S. cerevisiae deletion strains, locus YKL085W, strain MDH1 (second series), stronger effect = lower value 0.966 | S. cerevisiae deletion strains, locus YKL085W, strain MDH1, stronger effect = lower value 0.966 | S. cerevisiae deletion strains, locus YKL160W, strain elf1, stronger effect = lower value 1.04 | S. cerevisiae deletion strains, locus YKR001C, strain vps1, stronger effect = lower value 0.99 | S. cerevisiae deletion strains, locus YKR026C, strain gcn3, stronger effect = lower value 1.01 | S. cerevisiae deletion strains, locus YKR091W, strain srl3, stronger effect = lower value 0.996 | S. cerevisiae deletion strains, locus YLL001W, strain dnm1, stronger effect = lower value 1.01 | S. cerevisiae deletion strains, locus YLL026W, stronger effect = lower value 1.01 | S. cerevisiae deletion strains, locus YLL041C, strain sdh2, stronger effect = lower value 0.989 | S. cerevisiae deletion strains, locus YLR027C, strain aat2, stronger effect = lower value 1.02 | S. cerevisiae deletion strains, locus YLR039C, strain RIC1, stronger effect = lower value 1 | S. cerevisiae deletion strains, locus YLR058C, strain SHM2, stronger effect = lower value 0.982 | S. cerevisiae deletion strains, locus YLR102C, strain apc9, stronger effect = lower value 0.978 | S. cerevisiae deletion strains, locus YLR113W, strain HOG1, stronger effect = lower value 1 | S. cerevisiae deletion strains, locus YLR221C, strain rsa3, stronger effect = lower value 1.01 | S. cerevisiae deletion strains, locus YLR258W, strain gsy2, stronger effect = lower value 1.01 | S. cerevisiae deletion strains, locus YLR262C, strain YPT6 (second series), stronger effect = lower value 1.03 | S. cerevisiae deletion strains, locus YLR262C, strain YPT6, stronger effect = lower value 0.959 | S. cerevisiae deletion strains, locus YLR268W, strain sec22, stronger effect = lower value 1 | S. cerevisiae deletion strains, locus YLR320W, strain mms22, stronger effect = lower value 1.02 | S. cerevisiae deletion strains, locus YLR330W, strain CHS5, stronger effect = lower value 0.992 | S. cerevisiae deletion strains, locus YLR342W, strain FKS1 (second series), stronger effect = lower value 1 | S. cerevisiae deletion strains, locus YLR342W, strain FKS1, stronger effect = lower value 1.02 | S. cerevisiae deletion strains, locus YLR357W, strain rsc2, stronger effect = lower value 1.08 | S. cerevisiae deletion strains, locus YLR370C, strain arc18, stronger effect = lower value 1.01 | S. cerevisiae deletion strains, locus YLR371W, strain rom2, stronger effect = lower value 0.988 | S. cerevisiae deletion strains, locus YLR384C, strain iki3, stronger effect = lower value 1 | S. cerevisiae deletion strains, locus YLR418C, strain cdc73, stronger effect = lower value 1.01 | S. cerevisiae deletion strains, locus YML016C, strain PPZ1, stronger effect = lower value 1 | S. cerevisiae deletion strains, locus YML032C, strain rad52, stronger effect = lower value 1 | S. cerevisiae deletion strains, locus YML120C, strain ndi1, stronger effect = lower value 0.986 | S. cerevisiae deletion strains, locus YML124C, strain tub3, stronger effect = lower value 0.989 | S. cerevisiae deletion strains, locus YMR058W, strain fet3, stronger effect = lower value 0.988 | S. cerevisiae deletion strains, locus YMR078C, strain ctf18, stronger effect = lower value 0.973 | S. cerevisiae deletion strains, locus YMR125W, strain sto1, stronger effect = lower value 1.07 | S. cerevisiae deletion strains, locus YMR129W, stronger effect = lower value 1.01 | S. cerevisiae deletion strains, locus YMR205C, strain PFK2, stronger effect = lower value 1.01 | S. cerevisiae deletion strains, locus YMR223W, strain ubp8, stronger effect = lower value 0.949 | S. cerevisiae deletion strains, locus YMR231W, strain pep5, stronger effect = lower value 1.02 | S. cerevisiae deletion strains, locus YMR263W, strain SAP30, stronger effect = lower value 0.999 | S. cerevisiae deletion strains, locus YMR307W, strain GAS1, stronger effect = lower value 1.08 | S. cerevisiae deletion strains, locus YNL067W, strain RPL9B, stronger effect = lower value 0.996 | S. cerevisiae deletion strains, locus YNL071W, strain lat1, stronger effect = lower value 1 | S. cerevisiae deletion strains, locus YNL183C, strain NPR1, stronger effect = lower value 0.966 | S. cerevisiae deletion strains, locus YNL209W, strain ssb2, stronger effect = lower value 1.03 | S. cerevisiae deletion strains, locus YNL233W, strain BNI4, stronger effect = lower value 1 | S. cerevisiae deletion strains, locus YNL248C, strain rpa49, stronger effect = lower value 1.05 | S. cerevisiae deletion strains, locus YNL250W, strain rad50, stronger effect = lower value 0.974 | S. cerevisiae deletion strains, locus YNL271C, strain bni1, stronger effect = lower value 0.979 | S. cerevisiae deletion strains, locus YNL298W, strain CLA4, stronger effect = lower value 0.989 | S. cerevisiae deletion strains, locus YNL307C, strain MCK1, stronger effect = lower value 0.988 | S. cerevisiae deletion strains, locus YNL322C, strain KRE1 (second series), stronger effect = lower value 1.02 | S. cerevisiae deletion strains, locus YNL322C, strain KRE1, stronger effect = lower value 0.994 | S. cerevisiae deletion strains, locus YNR049C, strain mso1, stronger effect = lower value 1 | S. cerevisiae deletion strains, locus YNR052C, strain pop2, stronger effect = lower value 0.979 | S. cerevisiae deletion strains, locus YOL006C, strain TOP1, stronger effect = lower value 1.01 | S. cerevisiae deletion strains, locus YOL012C, strain htz1 0.693 | S. cerevisiae deletion strains, locus YOL147C, strain pex11, stronger effect = lower value 0.982 | S. cerevisiae deletion strains, locus YOR001W, strain rrp6, stronger effect = lower value 1 | S. cerevisiae deletion strains, locus YOR061W, strain CKA2, stronger effect = lower value 0.993 | S. cerevisiae deletion strains, locus YOR069W, strain VPS5, stronger effect = lower value 0.998 | S. cerevisiae deletion strains, locus YOR070C, strain gyp1, stronger effect = lower value 1.01 | S. cerevisiae deletion strains, locus YOR080W, strain dia2, stronger effect = lower value 1 | S. cerevisiae deletion strains, locus YOR083W, strain WHI5, stronger effect = lower value 0.983 | S. cerevisiae deletion strains, locus YOR106W, strain vam3, stronger effect = lower value 1.03 | S. cerevisiae deletion strains, locus YOR136W, strain idh2, stronger effect = lower value 0.99 | S. cerevisiae deletion strains, locus YOR144C, strain elg1, stronger effect = lower value 1 | S. cerevisiae deletion strains, locus YOR184W, strain ser1, stronger effect = lower value 0.996 | S. cerevisiae deletion strains, locus YOR231W, strain MKK1, stronger effect = lower value 1 | S. cerevisiae deletion strains, locus YOR265W, strain rbl2, stronger effect = lower value 1.01 | S. cerevisiae deletion strains, locus YOR270C, strain vph1, stronger effect = lower value 1.09 | S. cerevisiae deletion strains, locus YOR290C, strain snf2, stronger effect = lower value 1.04 | S. cerevisiae deletion strains, locus YOR316C, strain cot1, stronger effect = lower value 0.982 | S. cerevisiae deletion strains, locus YPL051W, strain arl3, stronger effect = lower value 1.01 | S. cerevisiae deletion strains, locus YPL055C, strain LGE1, stronger effect = lower value 0.992 | S. cerevisiae deletion strains, locus YPL078C, strain atp4, stronger effect = lower value 0.997 | S. cerevisiae deletion strains, locus YPL106C, strain sse1, stronger effect = lower value 1.01 | S. cerevisiae deletion strains, locus YPL240C, strain hsp82, stronger effect = lower value 1.01 | S. cerevisiae deletion strains, locus YPL241C, strain CIN2, stronger effect = lower value 0.994 | S. cerevisiae deletion strains, locus YPL256C, strain CLN2, stronger effect = lower value 1.04 | S. cerevisiae deletion strains, locus YPR119W, strain clb2, stronger effect = lower value 0.977 | S. cerevisiae deletion strains, locus YPR141C, strain kar3, stronger effect = lower value 0.98 | S. cerevisiae deletion strains, locus YPR163C, strain tif3, stronger effect = lower value 0.974 | S. cerevisiae deletion strains, locus YPR167C, strain met16, stronger effect = lower value 0.988 | S. cerevisiae deletion strains, strain wtn01, stronger effect = lower value 0.978 | S. cerevisiae strains, strain wild type, stronger effect = lower value 1
